PubChem BioAssay (NCI)
This is part of a sample that, as a whole, favours compounds with a hit. Of some 79,000 tested, about 15% had one in any assay. Values without a mark were called inactive. Active and inactive are the calls of the source. Cut-off read from the data, not from the text of the source: active = growth inhibition above about 70%; inactive = the rest.

How the values were obtained:
[1] = NCI Yeast Anticancer Drug Screen. Data for the rad50 strain (AID 155);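 note: 0% = growth of vehicle-only cultures of the same strain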; details: S. cerevisiae rad50 strain growth inhibition; at 50.0 µM; hits give high values
In short: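 Vehicle-treated cultures provide the reference for the growth inhibition reported for compound-exposed, repair-deficient yeast.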

[2] = NCI Yeast Anticancer Drug Screen. Data for the mec2-1 strain (AID 157); details: S. cerevisiae mec2-1 strain, at 50.0 µM, hits give high values
In short: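 Each compound was tested on mec2-1 yeast, a strain altered in DNA damage repair or cell cycle control. Growth inhibition is reported relative to vehicle.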

[3] = NCI Yeast Anticancer Drug Screen. Data for the sgs1 mgt1 strain (AID 161);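 note: 0% = growth of cultures given vehicle only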; details: S. cerevisiae sgs1 mgt1 strain, at 50.0 µM, hits give high values
In short: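 Mutant yeast exposed to compound; growth scored against vehicle-only wells.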

[4] = NCI Yeast Anticancer Drug Screen. Data for the cln2 rad14 strain (AID 165);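 note: 0% = growth equal to vehicle treated cultures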; details: S. cerevisiae cln2 rad14 strain, at 50.0 µM, hits give high values
In short: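 Test compounds were added to cln2 rad14 yeast cultures; inhibition of growth was then determined by comparison with vehicle treatment.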

[5] = NCI Yeast Anticancer Drug Screen. Data for the bub3 strain (AID 167); details: S. cerevisiae bub3 mutant strain, at 50.0 µM, hits give high values
In short: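 Mutant yeast screening strain plus compound; vehicle-treated cultures serve as the 0% inhibition reference.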

[6] = NCI Yeast Anticancer Drug Screen. Data for the mlh1 rad18 strain (AID 175); details: S. cerevisiae mlh1 rad18 strain growth inhibition; at 50.0 µM; hits give high values
In short: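 Inhibition values reflect reduced growth of mutant yeast versus vehicle-treated controls following compound exposure; the mutations affect DNA damage repair.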

Row | Structure (SMILES) | growth inhibition [1] | growth inhibition [2] | growth inhibition [3] | growth inhibition [4] | growth inhibition [5] | growth inhibition [6]
1 | COC(=O)/C=C/c1cc(=O)n2c(nc3ccccc32)s1 | -11.1% | -20.1% | -13.2% | -35.2% | -41.5% | -12.2%
2 | CC/C(=N/O)C(C)C(=O)CCC(=O)Nc1ccc(Cl)cc1 (stereo unspecified) | -11.6% | -7% | 0.15% | 7.35% | 8.15% | -5.65%
3 | CCCC(=O)Oc1ccccc1C1CCCCC1 | 15.9% | 23.8% | 12.3% | 21.3% | 7.35% | 3.45%
4 | Cc1cccc(NC(=O)Oc2ccc(Nc3ccccc3)cc2)c1 | 6.6% | 38.5% | 40.2% | 12.3% | 62% | 50.4%
5 | Nc1ccc(Nc2ccc([N+](=O)[O-])cc2S(=O)(=O)O)cc1 | 9.1% | 4% | -17% | -16.4% | -7.65% | 10.8%
6 | Cc1ccc(SC(F)(F)C(F)C(F)(F)F)cc1 (stereo unspecified) | -4.65% | -3.6% | -7.75% | 9.45% | 7.9% | -1.1%
7 | NC(=O)C1=CNCCC1 | -1.15% | -6.05% | -6.35% | 12.3% | 10.7% | 14.7%
8 | COc1ccc(CCCc2cc3c(cc2OC)OCO3)cc1 | 5.6% | -4.1% | 15.5% | -8.65% | 35.6% | 12.2%
9 | Nc1cnc2c(c1)c(=O)nc1n2CCS1 | -0.45% | 9.65% | 6.6% | 5.3% | 0.5% | -27.1%
10 | CC(=O)Nc1ccc(S(=O)(=O)c2ccc(NC(C)=O)cc2)cc1 | -10.6% | -10.1% | -48.5% | -6.2% | -26.5% | -40.8%
11 | COc1cc(/C=C2\C=Cc3ccccc32)ccc1N(C)C | 5.45% | -13.2% | -6.85% | -54.4% | 3.8% | -15.5%
12 | O=[N+]([O-])c1ccc(I)c(I)c1 | -20.8% | -3.8% | 0.1% | -43.2% | -0.45% | 7.85%
13 | O=[N+]([O-])c1ccc(OS(=O)(=O)c2ccccc2)cc1 | -3.25% | 7.9% | -5.35% | -3.95% | 4.05% | 9.65%
14 | CCCCCCCCCCCCCCCCOCC(CCl)OP(=O)(O)OP(=O)(O)OCC1OC(n2ccc(N)nc2=O)C(O)C1O (stereo unspecified) | -33.3% | -38.9% | 15.1% | -35% | -37.4% | -95.4%
15 | CCc1cccc(OC(=O)CCl)c1 | 3.1% | 7.5% | -1.65% | -24.4% | -17.8% | -5.1%
16 | O=C(O)CS(=O)(=O)c1nc2ccccc2[nH]1 | -27.3% | 20.6% | -7.75% | -57.6% | 10.8% | -14.8%
17 | CC1(C)C2CC(=O)C1(C)C(OCc1ccccc1)C2 (stereo unspecified) | -21.2% | 12.6% | 6.1% | 22.1% | -18.1% | 5.1%
18 | O=Cc1cc2ccccc2c2ccccc12 | -23.2% | -24% | 5.45% | -16.8% | 0.2% | -4.9%

Row | Structure (SMILES) | growth inhibition [1] | growth inhibition [2] | growth inhibition [3] | growth inhibition [4] | growth inhibition [5] | growth inhibition [6]
19 | c1ccc(N=C2NNC(=Nc3ccccc3)NN2)cc1 | -17.9% | 2.2% | 5.4% | 1.85% | 3.35% | 7.65%
20 | CCOC(=O)C1=NNCC1c1cccc(Cl)c1 (stereo unspecified) | 12.5% | -7.5% | -3.7% | -37.9% | -13.2% | -6.5%
21 | O=C(/C=C/c1ccccc1)Oc1ccccc1 | 3.45% | 5.55% | 1.5% | -19.9% | 23.8% | -4.85%
22 | Cc1ccc(S(=O)(=O)c2cc3ccccc3oc2=O)cc1 | -1.25% | 1% | -8.2% | -40% | -11.2% | -9.65%
23 | CCCCn1cnc2c(SSc3ncnc4c3ncn4CCCC)ncnc21 | -11.6% | -11.3% | 5.1% | 12% | 22.4% | 75.7% (active)
24 | CC(=O)NCC1(c2ccccc2)CCN(CC2COc3ccccc3O2)CC1 (stereo unspecified) | -15.3% | -16.4% | -15.2% | 16% | 17.1% | 9.45%
25 | CC1=C(C(=O)Nc2ccc([N+](=O)[O-])cc2)C(c2ccco2)C(C(=O)Nc2ccc([N+](=O)[O-])cc2)=C(C)N1 | 30.2% | 35.5% | 34.4% | 38.2% | 43.5% | 14.9%
26 | COC1/C=C/OC2(C)Oc3c(C)c(O)c4c(O)c(c(C=NNC(=O)c5ccc(N)cc5)c(O)c4c3C2=O)NC(=O)/C(C)=C/C=C/C(C)C(O)C(C)C(O)C(C)C(OC(C)=O)C1C (stereo unspecified) | -3.55% | 13.5% | -3.25% | -17.6% | -5.3% | 29.4%
27 | CCCCCCCC[N+]1([O-])CC[N+](C)([O-])CC1 (stereo unspecified) | 3.9% | 4.1% | -2.25% | -21.5% | -8.3% | 2.55%
28 | COC(=O)C(=O)C(C(=O)C1=NS(=O)(=O)c2cc(S(N)(=O)=O)c(Cl)cc2N1)c1nc2ccc(C(=O)c3ccccc3)cc2[nH]c1=O (stereo unspecified) | -9.7% | -18.1% | -18% | 6% | -19.9% | -19.2%
29 | CC1CCCCN1Cc1ccccc1COC(=O)c1cccc(Br)c1 (stereo unspecified) | 32.5% | -1.65% | 43.3% | -16.9% | 16.1% | 2.4%
30 | CCn1c(=O)c2[nH]c(-n3c(Cl)nc4c3c(=O)n(CC)c(=O)n4CC)nc2n(CC)c1=O | 31.1% | 2.8% | 2.9% | 14.2% | -0.5% | 21.4%
31 | Cc1c(-c2ccccc2)c(=O)oc2cc(O)ccc12 | -12.4% | 13% | 9.3% | -49.2% | 17.5% | 11.2%
32 | COc1cc(C=Nc2ccc(N3CCOCC3)cc2)ccc1O | -1.1% | -3.45% | -8.45% | -18.6% | 12.6% | -1.25%
33 | CCc1cc(CSc2ccc(Cl)cc2)ccc1N | 98.5% (active) | 99% (active) | 98.8% (active) | 97.2% (active) | 98% (active) | 98.2% (active)
34 | CCCC(=O)OC1CCCC1 | 27.9% | 27.8% | 20.4% | 24.1% | 21.8% | 28.7%
35 | Cc1cccc(NC(=O)CSc2nnc(-c3ccc(N=Cc4ccc(Cl)cc4)cc3)o2)c1 | 6.3% | -24.1% | 9.25% | -42.5% | 6.8% | 14.7%
36 | O=C1CC(=O)C(C(=O)c2ccccc2)N1 (stereo unspecified) | 18.3% | 8.55% | 5.3% | 1.8% | 7.8% | -2.45%
